Laboratory results reported in the supplement of paper PMC11732987, “Enantioselective OTUD7B fragment discovery through chemoproteomics screening and high-throughput optimisation” (Communications Chemistry, 2025).

How the values were obtained:
Assay in all cases: log2 ratio of Biotin-Ahx-Ub-VS probe labelling (fragment/DMSO); higher = less target engagement (more negative = stronger competition), active = hit call of the paper (q ≤ 0.05, log2 ratio ≤ -1)
Details in all cases: compound concentration: 200 uM; treatment time: 3 h
[1] = target: T1, USP42 (UniProt Q9H9J4)
T1 sequence (whole entry): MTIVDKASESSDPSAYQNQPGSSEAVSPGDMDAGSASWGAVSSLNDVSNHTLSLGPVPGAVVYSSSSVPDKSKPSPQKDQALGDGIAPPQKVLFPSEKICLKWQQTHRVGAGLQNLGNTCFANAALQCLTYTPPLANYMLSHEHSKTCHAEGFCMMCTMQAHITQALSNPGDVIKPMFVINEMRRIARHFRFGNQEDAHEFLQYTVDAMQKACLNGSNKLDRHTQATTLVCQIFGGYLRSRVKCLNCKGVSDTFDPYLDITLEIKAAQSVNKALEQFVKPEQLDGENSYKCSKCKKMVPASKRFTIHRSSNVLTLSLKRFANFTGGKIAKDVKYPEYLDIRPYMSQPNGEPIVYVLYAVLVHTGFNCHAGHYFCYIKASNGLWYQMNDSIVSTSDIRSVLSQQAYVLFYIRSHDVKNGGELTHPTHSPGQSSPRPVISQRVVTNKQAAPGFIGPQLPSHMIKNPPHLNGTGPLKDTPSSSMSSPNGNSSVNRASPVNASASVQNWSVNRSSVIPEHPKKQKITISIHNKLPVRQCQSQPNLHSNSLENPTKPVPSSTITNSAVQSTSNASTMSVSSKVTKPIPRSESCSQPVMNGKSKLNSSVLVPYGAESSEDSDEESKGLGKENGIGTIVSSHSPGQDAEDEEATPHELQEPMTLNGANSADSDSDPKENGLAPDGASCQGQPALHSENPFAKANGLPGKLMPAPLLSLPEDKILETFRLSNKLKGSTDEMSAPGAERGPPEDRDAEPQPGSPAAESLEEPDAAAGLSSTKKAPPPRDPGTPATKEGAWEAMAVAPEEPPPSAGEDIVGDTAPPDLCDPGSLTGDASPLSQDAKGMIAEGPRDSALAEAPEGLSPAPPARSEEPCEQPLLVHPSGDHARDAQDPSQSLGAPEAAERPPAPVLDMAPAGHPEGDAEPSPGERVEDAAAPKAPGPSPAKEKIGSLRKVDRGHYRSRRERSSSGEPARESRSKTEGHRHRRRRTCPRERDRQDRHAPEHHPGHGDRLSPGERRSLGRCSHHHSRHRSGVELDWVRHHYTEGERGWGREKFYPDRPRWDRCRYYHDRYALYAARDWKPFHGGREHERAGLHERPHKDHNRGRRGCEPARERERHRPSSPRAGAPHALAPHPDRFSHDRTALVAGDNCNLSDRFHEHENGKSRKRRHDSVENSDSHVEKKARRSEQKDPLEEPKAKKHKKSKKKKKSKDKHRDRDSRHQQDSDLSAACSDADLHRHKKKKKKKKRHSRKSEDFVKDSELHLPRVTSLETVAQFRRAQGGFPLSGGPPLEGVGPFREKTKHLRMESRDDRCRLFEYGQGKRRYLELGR
In short: (§1)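 HEK293T lysate (495 µg per sample, in Tris/CHAPS/IGEPAL buffer with protease inhibitors) was exposed in triplicate for 3 h to fragment at 200 µM or to vehicle, then to Biotin-Ahx-Ub-VS at 0.5 µM final for 1 h. Labelled DUBs were enriched on NeutrAvidin, digested with LysC and trypsin, and analysed by diaPASEF LC-MS/MS. Spectronaut label-free quantities were normalised to the global median, and values are average log2 ratios of fragment over vehicle from an unpaired t-test. Only proteins with ≥2 unique peptides were used.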

[2] = target: USP46 (UniProt P62068)
In short: as §1

[3] = target: T2, USP47 (UniProt Q96K76)
T2 sequence (whole entry): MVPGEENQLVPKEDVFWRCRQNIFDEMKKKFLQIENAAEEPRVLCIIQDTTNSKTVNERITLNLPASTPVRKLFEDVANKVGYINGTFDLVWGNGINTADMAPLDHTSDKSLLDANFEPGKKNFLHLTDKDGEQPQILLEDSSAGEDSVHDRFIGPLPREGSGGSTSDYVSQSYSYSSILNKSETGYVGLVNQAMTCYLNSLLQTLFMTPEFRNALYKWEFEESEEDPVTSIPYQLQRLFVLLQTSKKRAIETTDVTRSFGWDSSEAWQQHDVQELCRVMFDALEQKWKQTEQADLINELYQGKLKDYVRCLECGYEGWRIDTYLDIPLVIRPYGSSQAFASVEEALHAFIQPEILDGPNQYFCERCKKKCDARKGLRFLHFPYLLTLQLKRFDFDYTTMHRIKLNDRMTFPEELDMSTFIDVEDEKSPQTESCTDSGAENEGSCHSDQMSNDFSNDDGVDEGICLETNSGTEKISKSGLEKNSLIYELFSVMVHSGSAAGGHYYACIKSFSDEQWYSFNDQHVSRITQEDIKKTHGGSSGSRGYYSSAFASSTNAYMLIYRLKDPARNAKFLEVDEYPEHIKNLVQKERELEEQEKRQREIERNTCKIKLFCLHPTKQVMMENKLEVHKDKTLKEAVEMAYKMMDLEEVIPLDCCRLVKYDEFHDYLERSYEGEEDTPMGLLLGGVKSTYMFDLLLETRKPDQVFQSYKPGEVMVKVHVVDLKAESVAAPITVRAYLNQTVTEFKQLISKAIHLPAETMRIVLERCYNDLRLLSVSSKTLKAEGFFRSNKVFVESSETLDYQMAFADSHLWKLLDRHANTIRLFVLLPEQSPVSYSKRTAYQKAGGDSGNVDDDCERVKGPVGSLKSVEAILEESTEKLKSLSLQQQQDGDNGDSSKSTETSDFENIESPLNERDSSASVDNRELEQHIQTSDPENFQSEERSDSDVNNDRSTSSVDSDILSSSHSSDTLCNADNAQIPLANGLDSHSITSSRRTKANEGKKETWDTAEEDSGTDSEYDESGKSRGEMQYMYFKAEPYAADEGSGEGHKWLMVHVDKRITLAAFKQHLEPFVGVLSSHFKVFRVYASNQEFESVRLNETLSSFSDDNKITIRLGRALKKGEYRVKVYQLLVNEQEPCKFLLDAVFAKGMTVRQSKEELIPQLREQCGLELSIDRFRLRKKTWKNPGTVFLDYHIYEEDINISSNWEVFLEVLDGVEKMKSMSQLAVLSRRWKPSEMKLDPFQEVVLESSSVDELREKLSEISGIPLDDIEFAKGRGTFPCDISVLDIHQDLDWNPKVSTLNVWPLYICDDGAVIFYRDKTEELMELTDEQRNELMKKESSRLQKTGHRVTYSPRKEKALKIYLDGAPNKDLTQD
In short: as §1

[4] = target: T3, USP48 (UniProt Q86UV5)
T3 sequence (whole entry): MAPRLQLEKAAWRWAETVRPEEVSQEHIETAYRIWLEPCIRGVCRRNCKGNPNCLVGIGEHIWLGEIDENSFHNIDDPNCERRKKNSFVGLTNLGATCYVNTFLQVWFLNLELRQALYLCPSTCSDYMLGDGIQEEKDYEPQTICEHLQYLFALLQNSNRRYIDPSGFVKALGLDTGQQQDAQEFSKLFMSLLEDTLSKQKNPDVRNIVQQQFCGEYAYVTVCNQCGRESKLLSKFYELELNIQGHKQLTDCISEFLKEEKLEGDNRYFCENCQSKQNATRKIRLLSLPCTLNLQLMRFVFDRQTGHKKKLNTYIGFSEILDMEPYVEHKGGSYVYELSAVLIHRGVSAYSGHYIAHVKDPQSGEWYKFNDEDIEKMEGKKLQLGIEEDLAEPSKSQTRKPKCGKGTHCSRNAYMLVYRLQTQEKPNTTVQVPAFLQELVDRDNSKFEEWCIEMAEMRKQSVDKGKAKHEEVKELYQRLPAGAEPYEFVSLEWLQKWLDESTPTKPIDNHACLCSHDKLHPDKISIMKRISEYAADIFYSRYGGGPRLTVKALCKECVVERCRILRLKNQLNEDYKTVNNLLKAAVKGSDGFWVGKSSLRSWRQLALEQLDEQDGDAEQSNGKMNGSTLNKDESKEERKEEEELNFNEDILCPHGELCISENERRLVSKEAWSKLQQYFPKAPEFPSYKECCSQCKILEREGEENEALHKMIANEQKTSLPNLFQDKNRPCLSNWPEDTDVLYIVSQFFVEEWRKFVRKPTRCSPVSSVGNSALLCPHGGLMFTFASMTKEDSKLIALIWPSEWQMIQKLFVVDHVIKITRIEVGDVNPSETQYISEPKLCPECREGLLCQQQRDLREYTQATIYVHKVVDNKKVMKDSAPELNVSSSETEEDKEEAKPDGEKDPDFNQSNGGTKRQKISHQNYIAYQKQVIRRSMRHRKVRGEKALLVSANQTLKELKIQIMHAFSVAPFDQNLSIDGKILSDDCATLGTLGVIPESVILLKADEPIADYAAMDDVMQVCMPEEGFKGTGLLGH
In short: as §1

[5] = target: T4, USP5 (UniProt P45974)
T4 sequence (whole entry): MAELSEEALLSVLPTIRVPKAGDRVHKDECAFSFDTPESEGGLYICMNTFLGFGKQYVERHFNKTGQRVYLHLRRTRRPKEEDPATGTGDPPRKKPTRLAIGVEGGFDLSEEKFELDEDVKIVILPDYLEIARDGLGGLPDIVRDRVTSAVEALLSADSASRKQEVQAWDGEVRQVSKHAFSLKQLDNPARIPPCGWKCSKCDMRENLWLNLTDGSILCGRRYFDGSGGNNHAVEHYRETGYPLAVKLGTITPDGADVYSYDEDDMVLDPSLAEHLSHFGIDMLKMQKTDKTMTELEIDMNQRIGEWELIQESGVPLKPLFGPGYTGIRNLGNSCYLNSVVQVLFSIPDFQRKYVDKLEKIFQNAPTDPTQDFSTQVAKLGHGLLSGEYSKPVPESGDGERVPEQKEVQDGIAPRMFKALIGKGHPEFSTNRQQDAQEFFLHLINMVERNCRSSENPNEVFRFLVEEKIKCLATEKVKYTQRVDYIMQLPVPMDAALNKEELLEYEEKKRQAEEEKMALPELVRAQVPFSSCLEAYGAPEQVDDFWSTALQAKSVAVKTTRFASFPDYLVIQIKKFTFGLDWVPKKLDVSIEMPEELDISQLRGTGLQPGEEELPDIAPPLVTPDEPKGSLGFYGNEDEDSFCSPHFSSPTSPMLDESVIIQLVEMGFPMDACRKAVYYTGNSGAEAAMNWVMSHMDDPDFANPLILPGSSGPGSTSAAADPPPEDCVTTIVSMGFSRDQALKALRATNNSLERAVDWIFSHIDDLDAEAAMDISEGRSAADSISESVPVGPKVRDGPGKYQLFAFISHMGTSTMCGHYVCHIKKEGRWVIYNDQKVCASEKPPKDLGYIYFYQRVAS
In short: as §1

[6] = target: USP54 (UniProt Q70EL1)
In short: as §1

[7] = target: USP7 (UniProt Q93009)
In short: as §1

[8] = target: T5, USP8 (UniProt P40818)
T5 sequence (whole entry): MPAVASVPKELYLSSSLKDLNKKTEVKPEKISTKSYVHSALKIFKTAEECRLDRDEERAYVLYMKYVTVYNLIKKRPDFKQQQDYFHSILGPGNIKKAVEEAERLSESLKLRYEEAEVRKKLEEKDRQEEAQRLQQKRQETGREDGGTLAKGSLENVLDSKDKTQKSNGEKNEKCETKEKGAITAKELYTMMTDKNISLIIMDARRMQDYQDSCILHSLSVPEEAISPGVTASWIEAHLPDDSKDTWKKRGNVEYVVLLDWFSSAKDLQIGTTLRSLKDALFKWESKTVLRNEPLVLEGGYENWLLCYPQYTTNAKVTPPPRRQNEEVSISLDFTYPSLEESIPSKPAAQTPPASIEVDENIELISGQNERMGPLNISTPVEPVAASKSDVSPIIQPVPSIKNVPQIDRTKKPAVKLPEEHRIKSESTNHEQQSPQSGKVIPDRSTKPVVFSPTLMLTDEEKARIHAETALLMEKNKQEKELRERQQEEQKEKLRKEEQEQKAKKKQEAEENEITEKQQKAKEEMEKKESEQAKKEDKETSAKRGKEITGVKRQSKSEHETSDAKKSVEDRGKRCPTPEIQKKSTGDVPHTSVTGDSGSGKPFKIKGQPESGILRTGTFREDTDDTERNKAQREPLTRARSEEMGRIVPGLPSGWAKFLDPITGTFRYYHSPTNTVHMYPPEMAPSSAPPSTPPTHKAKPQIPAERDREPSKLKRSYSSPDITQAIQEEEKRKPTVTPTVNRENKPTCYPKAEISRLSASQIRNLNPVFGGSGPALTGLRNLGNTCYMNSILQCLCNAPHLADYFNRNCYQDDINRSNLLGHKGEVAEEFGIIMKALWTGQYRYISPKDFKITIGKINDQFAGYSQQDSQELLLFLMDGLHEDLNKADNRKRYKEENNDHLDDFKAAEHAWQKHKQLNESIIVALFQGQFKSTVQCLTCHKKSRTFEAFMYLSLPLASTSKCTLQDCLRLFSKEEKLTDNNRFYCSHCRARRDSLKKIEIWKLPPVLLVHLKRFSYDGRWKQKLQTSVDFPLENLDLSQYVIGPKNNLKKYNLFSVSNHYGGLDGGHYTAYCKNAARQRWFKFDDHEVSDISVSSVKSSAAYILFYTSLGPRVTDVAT
In short: as §1

Measured: log2 ratio of Biotin-Ahx-Ub-VS probe labelling

USP54, sequence (Q70EL1 whole entry): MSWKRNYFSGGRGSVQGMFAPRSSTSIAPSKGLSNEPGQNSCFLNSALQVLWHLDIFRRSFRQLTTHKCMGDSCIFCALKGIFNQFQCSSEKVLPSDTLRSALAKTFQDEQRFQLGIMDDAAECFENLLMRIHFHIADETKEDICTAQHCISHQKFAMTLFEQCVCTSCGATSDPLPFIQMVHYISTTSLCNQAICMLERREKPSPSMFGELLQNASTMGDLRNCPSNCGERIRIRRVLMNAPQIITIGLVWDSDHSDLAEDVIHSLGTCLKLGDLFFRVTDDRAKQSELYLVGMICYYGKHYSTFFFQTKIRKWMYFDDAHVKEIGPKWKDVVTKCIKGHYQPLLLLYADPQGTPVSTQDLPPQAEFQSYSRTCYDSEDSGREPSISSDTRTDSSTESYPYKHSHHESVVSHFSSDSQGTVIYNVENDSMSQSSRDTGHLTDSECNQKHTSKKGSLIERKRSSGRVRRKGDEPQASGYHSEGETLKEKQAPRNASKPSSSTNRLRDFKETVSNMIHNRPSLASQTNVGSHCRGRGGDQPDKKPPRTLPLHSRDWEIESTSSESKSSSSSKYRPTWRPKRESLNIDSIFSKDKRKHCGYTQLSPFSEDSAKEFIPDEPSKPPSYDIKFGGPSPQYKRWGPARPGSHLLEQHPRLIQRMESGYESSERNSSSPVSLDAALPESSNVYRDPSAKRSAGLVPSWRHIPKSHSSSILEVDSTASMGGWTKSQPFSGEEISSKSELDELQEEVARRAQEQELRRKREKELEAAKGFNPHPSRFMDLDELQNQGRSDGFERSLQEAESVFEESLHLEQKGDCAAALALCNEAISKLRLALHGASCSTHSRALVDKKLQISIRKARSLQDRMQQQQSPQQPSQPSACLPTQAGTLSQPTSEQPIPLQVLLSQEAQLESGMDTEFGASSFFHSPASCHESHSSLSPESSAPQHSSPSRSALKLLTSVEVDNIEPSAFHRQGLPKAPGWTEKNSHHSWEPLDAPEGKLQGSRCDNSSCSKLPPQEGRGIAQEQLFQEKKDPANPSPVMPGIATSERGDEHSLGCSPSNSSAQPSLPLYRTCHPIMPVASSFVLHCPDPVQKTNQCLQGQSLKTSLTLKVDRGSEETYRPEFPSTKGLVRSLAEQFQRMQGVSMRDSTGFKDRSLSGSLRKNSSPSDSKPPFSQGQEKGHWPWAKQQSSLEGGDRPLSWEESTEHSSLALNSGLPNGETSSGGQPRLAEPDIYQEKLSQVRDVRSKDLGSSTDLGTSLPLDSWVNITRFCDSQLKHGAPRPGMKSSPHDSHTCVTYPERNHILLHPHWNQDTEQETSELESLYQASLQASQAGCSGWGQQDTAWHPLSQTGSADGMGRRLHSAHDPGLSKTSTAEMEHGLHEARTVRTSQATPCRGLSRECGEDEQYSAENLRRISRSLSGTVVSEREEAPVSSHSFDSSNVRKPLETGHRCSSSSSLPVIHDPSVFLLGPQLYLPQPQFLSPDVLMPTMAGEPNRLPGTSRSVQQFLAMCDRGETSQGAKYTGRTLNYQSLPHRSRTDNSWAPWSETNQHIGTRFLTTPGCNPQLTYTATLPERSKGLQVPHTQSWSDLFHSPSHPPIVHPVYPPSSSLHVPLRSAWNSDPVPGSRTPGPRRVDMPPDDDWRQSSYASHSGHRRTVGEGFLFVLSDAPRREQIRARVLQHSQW
USP7, sequence (Q93009 whole entry, looked up): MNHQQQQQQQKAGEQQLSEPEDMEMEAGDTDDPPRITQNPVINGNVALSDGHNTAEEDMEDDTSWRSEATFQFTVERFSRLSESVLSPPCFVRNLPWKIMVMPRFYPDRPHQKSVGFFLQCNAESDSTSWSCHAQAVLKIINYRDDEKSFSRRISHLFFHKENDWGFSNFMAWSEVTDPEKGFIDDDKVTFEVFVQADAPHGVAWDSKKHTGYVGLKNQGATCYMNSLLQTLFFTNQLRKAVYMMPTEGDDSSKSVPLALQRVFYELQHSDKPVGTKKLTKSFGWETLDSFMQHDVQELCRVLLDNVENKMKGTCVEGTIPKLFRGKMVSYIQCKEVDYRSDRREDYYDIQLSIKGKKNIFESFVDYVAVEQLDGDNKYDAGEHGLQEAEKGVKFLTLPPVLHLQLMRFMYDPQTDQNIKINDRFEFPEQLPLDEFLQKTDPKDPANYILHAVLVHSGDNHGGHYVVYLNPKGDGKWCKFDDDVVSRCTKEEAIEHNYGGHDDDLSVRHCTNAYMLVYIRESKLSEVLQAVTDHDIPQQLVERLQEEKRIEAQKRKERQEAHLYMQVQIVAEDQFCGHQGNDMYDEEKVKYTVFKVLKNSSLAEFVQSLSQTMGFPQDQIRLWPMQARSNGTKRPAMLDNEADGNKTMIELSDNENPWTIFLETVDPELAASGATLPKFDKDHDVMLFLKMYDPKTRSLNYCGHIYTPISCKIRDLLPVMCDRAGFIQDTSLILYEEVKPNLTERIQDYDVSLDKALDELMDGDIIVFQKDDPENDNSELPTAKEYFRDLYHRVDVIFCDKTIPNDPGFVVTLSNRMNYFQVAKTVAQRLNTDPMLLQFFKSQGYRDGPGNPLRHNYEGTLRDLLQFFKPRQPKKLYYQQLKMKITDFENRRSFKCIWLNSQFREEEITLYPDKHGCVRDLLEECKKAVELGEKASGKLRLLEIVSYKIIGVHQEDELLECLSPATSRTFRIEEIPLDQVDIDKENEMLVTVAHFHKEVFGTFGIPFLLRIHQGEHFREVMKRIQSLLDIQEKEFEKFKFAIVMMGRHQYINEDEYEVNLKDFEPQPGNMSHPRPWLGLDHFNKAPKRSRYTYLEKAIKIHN
USP46, sequence (P62068 whole entry): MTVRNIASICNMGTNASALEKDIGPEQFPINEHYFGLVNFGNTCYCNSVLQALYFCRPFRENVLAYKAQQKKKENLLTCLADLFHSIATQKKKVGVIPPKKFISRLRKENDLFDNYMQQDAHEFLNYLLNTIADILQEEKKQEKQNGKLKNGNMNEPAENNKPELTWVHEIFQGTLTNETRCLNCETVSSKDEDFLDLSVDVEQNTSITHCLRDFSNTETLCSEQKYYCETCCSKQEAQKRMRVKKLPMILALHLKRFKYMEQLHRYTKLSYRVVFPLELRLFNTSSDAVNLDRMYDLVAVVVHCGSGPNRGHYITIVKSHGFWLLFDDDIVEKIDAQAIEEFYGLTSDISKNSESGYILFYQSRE

COc1ccc(Cl)cc1NC(=O)CCl
inactive: [1] 0.21 | [2] -0.265 | [3] -0.266 | [4] -0.394 | [5] -0.409 | [6] 0.0369 | [7] -0.593 | [8] -0.171
